According to PubChem BioAssay (NCATS):
Results filed as inconclusive are left out. Active and inactive are the calls of the source. The call rests on the fitted dose curve; in most records, active means well fitted curve in the direction sought with a large enough effect; inconclusive means small, poorly fitted or top-dose-only effect, or another doubt; inactive means no such curve, though single readings can be large; an effect the other way counts as inactive or inconclusive. Where a SMILES comes first, the peptide text is derived from it. [ ]: non-standard residue; d: D form. Hyp = O=C(O)[CH]1C[CH](O)CN1; Phe(ol) = N[CH](CO)Cc1ccccc1; Iva = CC[C](C)(N)C(=O)O; Aib = CC(C)(N)C(=O)O

What was measured:
[1] = biological target: Phospholipid hydroperoxide glutathione peroxidase GPX4 (Homo sapiens) (UniProt P36969); experiment: Primary qHTS Assay for Inhibitors of Recombinant Selenoprotein Glutathione Peroxidase 4 (GPX4) (AID 1845192); further: nearly all actives have a fitted effect of over 65% in size; on activity change, negative = inhibition: series mostly up to about 50 µM; on the % scale 0 is the no-effect control and ±100 the full control effect
Chain of Phospholipid hydroperoxide glutathione peroxidase GPX4 (Homo sapiens) (P36969 whole entry, looked up): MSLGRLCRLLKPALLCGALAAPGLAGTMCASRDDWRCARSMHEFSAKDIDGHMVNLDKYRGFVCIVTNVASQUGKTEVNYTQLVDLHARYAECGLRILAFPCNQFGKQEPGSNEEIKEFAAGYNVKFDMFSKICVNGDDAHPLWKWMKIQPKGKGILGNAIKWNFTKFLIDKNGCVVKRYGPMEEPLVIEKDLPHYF
Summary of the method: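 GR-coupled assay: recombinant GPX4 preincubated 30 min with compound at room temperature; final 200 nM GPX4, 1 mM GSH, 0.5 mM cumene hydroperoxide, 0.5 mM NADPH, 100 nM GR, 0.01% BSA, pH 7.5 Tris. NADPH fluorescence (340/450 nm) read at 0 and 15 min.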

[2] = biological target: Luciferin 4-monooxygenase (Photinus pyralis) (UniProt P08659); experiment: Primary firefly luciferase (FLuc) qHTS assay for identification of artifact compounds. (AID 1845220); further: nearly all actives have a fitted effect of over 60% in size; further: potency means the concentration at half of the fitted maximal effect;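 on activity change, negative = inhibition: series mostly up to about 54 µM; plate controls were DMSO vehicle for no effect and no enzyme for full effect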
Summary of the method: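 Enzymatic FLuc inhibition assay: compounds pre-exposed to luciferin/ATP (10 uM each) for 15 min, then purified P. pyralis enzyme at 10 nM added. Read-out: luminescence at 5 min.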

[3] = Primary fluorescence-based thiol-reactive (MSTI) qHTS assay for identification of artifact compounds. (AID 1845221); further: nearly all actives have a fitted effect of over 65% in size; further: potency means the concentration at half of the fitted maximal effect;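 on activity change, negative = thiol reactive: series mostly up to about 54 µM; thiol-reactive compounds lower the probe fluorescence signal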
Summary of the method: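 One-hour, room-temperature, dark incubation of compound with 4 uM MSTI in PBS (pH 7.4, 2% DMSO) precedes a fluorescence read at 525 nm excitation, 598 nm emission; Hill-equation fitting yields concentration-response values.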

[4] = test system: Nanoluciferase (engineered Oplophorus gracilirostris luciferase); experiment: Primary Nanoluciferase (NLuc) qHTS assay for identification of artifact compounds. (AID 1845222);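 further: NLuc secreted into diluted conditioned medium of S16 cells; series mostly up to about 54 µM; 0% = DMSO and -100% = no enzyme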
Summary of the method: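 S16 cell supernatant NLuc, 1:55; cpds qHTS; 15 min RT dark; Nano-Glo substrate 1:100, 5 min; luminescence; Hill fit of % inhibition.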

[5] = Primary redox qHTS assay for identification of artifact compounds. (AID 1845223);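 further: 0% = DMSO and 100% = reference compound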
Summary of the method: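 Amplex Red (25 uM) and HRP (250 mU/mL) in HBSS, with compounds for 15 min, then 250 uM DTT for 30 min, room temperature, dark. Fluorescence 525/598 nm read; normalized to DMSO and 10 uM DA3003; Hill fit.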

CO[C@H]1O[C@@H]2O[C@@]3(C)CCC4[C@H](C)CCC([C@H]1C)[C@]42OO3 (some centres not stated)
inactive: Potency [1] | Potency [2] | Potency [3] | Potency [4] | Potency [5]

CCCCCCCOc1cc2c(cc1/C(C)=C/c1ccc(C(=O)O)cc1)C(C)(C)CCS2(=O)=O
inactive: Potency [1] | Potency [2] | Potency [3] | Potency [4] | Potency [5]

CCC/C=C/c1cc2c(C=O)c(O)c(CC=C(C)C)cc2o1
inactive: Potency [1] | Potency [2] | Potency [4] | Potency [5]
active: Potency [3] 23.8 µM

COc1cc2c(cc1-c1c(C)noc1C)ncc1[nH]c(=O)n(C(C)c3ccccn3)c12 (configuration not stated)
inactive: Potency [1] | Potency [2] | Potency [3] | Potency [4] | Potency [5]

CN1CCC(NC(=O)c2cc(-c3c(O)cc(O)cc3Oc3ccc([N+](=O)[O-])cc3)on2)CC1
inactive: Potency [1] | Potency [2] | Potency [4]

CC#CCn1c(N2CCCC(N)C2)nc2c1c(=O)n(Cc1nc(C)c3ccccc3n1)c(=O)n2C (configuration not stated)
inactive: Potency [1] | Potency [2] | Potency [3] | Potency [4]

CC(NC(=O)Cc1cc(F)cc(F)c1)C(=O)NC1C(=O)N(C)c2ccccc2-c2ccccc21 (configuration not stated)
inactive: Potency [1] | Potency [2] | Potency [3] | Potency [4] | Potency [5]

Cc1cc(OCCCS(C)(=O)=O)cc(C)c1-c1cccc(COc2ccc(C3=CC(=O)NS3=O)cc2)c1 (configuration not stated)
inactive: Potency [1] | Potency [2] | Potency [3] | Potency [4] | Potency [5]

CC(C)C[C@@H]1NC(=O)[C@@H]2C[C@@]34C[C@@H]5[C@@]6(C)CCCC(C)(C)C6CC[C@@]5(C)N(c5ccccc53)[C@H]4N2C1=O (some centres not stated)
inactive: Potency [1] | Potency [2] | Potency [3] | Potency [4] | Potency [5]

CC(=O)Nc1nc(C)c(-c2nc(N3CCCC(O)C3)no2)s1 (configuration not stated)
inactive: Potency [2] | Potency [3] | Potency [4] | Potency [5]

O=C1C[C@]23C=CCN4CCC5c6cc7c(cc6N1[C@@]5(CC2)C43)OCO7 (some centres not stated)
inactive: Potency [1] | Potency [2] | Potency [4] | Potency [5]

COc1cc(C(=O)O)ccc1NC(=O)C1NC(CC(C)(C)C)C(C#N)(c2ccc(Cl)cc2F)C1c1cccc(Cl)c1F (configuration not stated)
inactive: Potency [1] | Potency [3] | Potency [4] | Potency [5]

CCC(C)(NC(=O)C(CCC(N)=O)NC(=O)C1CC(O)CN1C(=O)C(C)(C)NC(=O)C(C)(C)NC(=O)C(CC(C)C)NC(=O)CNC(=O)C(NC(=O)C(C)(C)NC(=O)C(C)(C)NC(=O)C(C)(C)NC(=O)C(Cc1ccccc1)NC(C)=O)C(C)C)C(=O)N1CC(O)CC1C(=O)NC(C)(C)C(=O)NC(CO)Cc1ccccc1 (configuration not stated) (Ac-F[Aib][Aib][Aib]VGL[Aib][Aib][Hyp]Q[Iva][Hyp][Aib][Phe(ol)]; configuration not given here)
inactive: activity change, negative = inhibition [1] -5.56% [at 9.73 µM] | activity change, negative = thiol reactive [3] 0.987% [at 11.5 µM] | activity, negative = inhibition [4] -0.795% [at 11.6 µM] | redox activity (% of DA3003) [5] 15.7% [at 11.5 µM]

CC1(NC(=O)c2ccc(C#Cc3cccc(F)c3)cn2)COC1
inactive: Potency [1] | Potency [2] | Potency [4] | Potency [5]

O=C(NCc1cccs1)c1cc2nc(-c3ccco3)cc(C(F)(F)Cl)n2n1
inactive: Potency [1] | Potency [2] | Potency [4] | Potency [5]

Nc1nc2c(s1)CCN(Cc1ccc(Cl)cc1)CC2
inactive: Potency [1] | Potency [2] | Potency [4] | Potency [5]

O=C(Nc1ccccc1C(=O)NC1CCCCNC1=O)c1cc2ccccc2s1 (configuration not stated)
inactive: Potency [3] | Potency [4] | Potency [5]

Cc1[nH]c(/C=C2\C(=O)Nc3cc(-c4ccccc4)ccc32)c(C)c1CCC(=O)O
inactive: Potency [5]
active: Potency [2] 6.01 µM | Potency [3] 0.67 µM

NC(=O)c1cnc(N[C@@H]2CCCC[C@H]2N)nc1Nc1cccc(-n2nccn2)c1
inactive: Potency [1] | Potency [2] | Potency [4]

Cc1nc2cc(C(=O)NCc3ccccn3)nn2c(C)c1Cc1cccc(Cl)c1
inactive: Potency [2] | Potency [4] | Potency [5]

NC(=O)c1cccc2[nH]c(-c3ccc(C4CCCN4)cc3F)nc12 (configuration not stated)
inactive: Potency [3] | Potency [4] | Potency [5]

COc1cc2nc(N3CCN(C(=O)COc4c(OC)cccc4C(C)C)CC3)nc(N)c2cc1OC
inactive: Potency [2] | Potency [4] | Potency [5]

CN(C)C(=O)Nc1cccc(-c2ccc(N(C)C)cc2)c1
inactive: Potency [1] | Potency [4] | Potency [5]
active: Potency [3] 2.67 µM
